Measured values as given in PubChem BioAssay (EPA / NIEHS).
Active and inactive are the calls of the source. Rule for the calls: active = hit-call score of the fitted dose curve at least 0.9, where 1 is the maximum; inactive = score below 0.9.

What was measured:
[1] = biological target: Hypoxia-inducible factor 1-alpha (Homo sapiens) (UniProt Q16665); assay: ATG_HIF1a_CIS: Attagene CIS-FACTORIAL HepG2 Assay for human Hypoxia Inducible Factor 1 (HIF1A) (AID 2282951); conditions: HepG2 Attagene cis-factorial HIF1a reporter transcription; actives raise or lower the signal
Outline: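 HepG2, transient cis-reporter library, 24 h dosing. RNA → RT (oligo dT) → PCR → 6-FAM primer extension → HpaI → CE. Bidirectional curve fit vs DMSO.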

[2] = biological target: Hepatocyte nuclear factor 6 (Homo sapiens) (UniProt Q9UBC0); assay: ATG_HNF6_CIS: Attagene CIS-FACTORIAL HepG2 Assay for human Hepatocyte Nuclear Factor 6 (HNF6) (AID 2282952); conditions: HepG2 Attagene cis-factorial HNF6 reporter transcription; actives raise or lower the signal
Outline: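 HepG2, transient MRTU transfection (cis promoters); 24 h chemical exposure; total RNA → oligo(dT) RT → PCR → 6-FAM labelling → HpaI cut → CE; bidirectional fit vs DMSO.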

[3] = biological target: Heat shock factor protein 1 (Homo sapiens) (UniProt Q00613); assay: ATG_HSE_CIS: Attagene CIS-FACTORIAL HepG2 Assay for human Heat Shock Transcription Factor 1 (HSE) (AID 2282953); conditions: HepG2 HSE cis-reporter, Attagene RNA transcription; actives raise or lower the signal
Outline: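 HepG2, transient MRTU transfection, cis-promoter reporters (endogenous TF activity). 24 h compound. RNA → oligo(dT) RT → PCR → 6-FAM primer extension → HpaI cut → CE. Bidirectional fit vs DMSO.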

[4] = ATG_MRE_CIS: Attagene CIS-FACTORIAL HepG2 Assay for human Metal Responsive Element (MRE) (AID 2282954); conditions: HepG2 MRE cis-reporter transcription, Attagene multiplex; actives raise or lower the signal
Outline: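 Fluorescent reporter fragments separated by capillary electrophoresis give mRNA induction for the MRE unit after 24 h treatment of transfected HepG2 cells. Endogenous transcription-factor activity is read; DMSO serves as negative control and baseline.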

[5] = ATG_PBREM_CIS: Attagene CIS-FACTORIAL HepG2 Assay for human Phenobarbital-responsive Enhancer Module (PBREM) (AID 2282955); conditions: HepG2 PBREM cis-reporter, Attagene multiplexed transcription; actives raise or lower the signal
Outline: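 HepG2, transient MRTU transfection, 24 h dosing; RNA → oligo(dT) RT → PCR → 6-FAM extension → HpaI → CE. Bidirectional fit vs DMSO.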

[6] = biological target: Paired box protein Pax-6 (Homo sapiens) (UniProt P26367); assay: ATG_Pax6_CIS: Attagene CIS-FACTORIAL HepG2 Assay for human Paired Box 6 (PAX6) (AID 2282956); conditions: HepG2 CIS-FACTORIAL PAX6 reporter transcription, RNA readout; actives raise or lower the signal
Outline: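 HepG2 cells transiently transfected with multiplexed cis-promoter reporter units (endogenous TF activity) were dosed for 24 h. Reporter mRNA was quantified by RT-PCR, 6-FAM labeling, HpaI digestion and capillary electrophoresis; bidirectional fitting versus DMSO baseline.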

[7] = ATG_PXRE_CIS: Attagene CIS-FACTORIAL HepG2 Assay for human Pregnane X Receptor Element (PXRE) (AID 2282957); conditions: HepG2 Attagene CIS-FACTORIAL PXRE reporter, mRNA; actives raise or lower the signal
Outline: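 Transfect HepG2 with MRTUs (cis promoter elements); dose chemical, incubate 24 h; isolate RNA, RT with oligo(dT), PCR, 6-FAM label, HpaI cut, CE. Gain/loss fit vs DMSO.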

[8] = ATG_PPRE_CIS: Attagene CIS-FACTORIAL HepG2 Assay for human Peroxisome Proliferator-activated Response Element (PPRE) (AID 2282958); conditions: HepG2 PPRE cis-element reporter, Attagene transcription factor profiling; actives raise or lower the signal
Outline: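 Transcript-level reporter induction in transfected HepG2 cells after 24 h chemical exposure, quantified by fluorescence from RT-PCR products separated by capillary electrophoresis.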

[9] = ATG_RORE_CIS: Attagene CIS-FACTORIAL HepG2 Assay for human RAR-related Orphan Receptor Element (RORE) (AID 2282959); conditions: HepG2 Attagene cis-factorial RORE reporter, mRNA; actives raise or lower the signal
Outline: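 Multiplexed reporter assay measuring mRNA induction from a cis promoter element in transiently transfected HepG2 cells after 24 h treatment. Detection via RT-PCR and capillary electrophoresis fluorescence; DMSO serves as baseline.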

[10] = ATG_Sox_CIS: Attagene CIS-FACTORIAL HepG2 Assay for human SRY-box transcription factor (SOX) (AID 2282960); conditions: HepG2 Attagene cis-factorial SOX reporter, mRNA; actives raise or lower the signal
Outline: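 Cells were transfected with reporter constructs under cis-regulatory promoters, then exposed to chemicals for 24 h. Reporter transcripts were quantified by fluorescence after RT-PCR and capillary electrophoresis; activity was fitted in both directions against DMSO.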

Measured: AC50

Paired box protein Pax-6 (Homo sapiens), sequence (P26367 whole entry, looked up): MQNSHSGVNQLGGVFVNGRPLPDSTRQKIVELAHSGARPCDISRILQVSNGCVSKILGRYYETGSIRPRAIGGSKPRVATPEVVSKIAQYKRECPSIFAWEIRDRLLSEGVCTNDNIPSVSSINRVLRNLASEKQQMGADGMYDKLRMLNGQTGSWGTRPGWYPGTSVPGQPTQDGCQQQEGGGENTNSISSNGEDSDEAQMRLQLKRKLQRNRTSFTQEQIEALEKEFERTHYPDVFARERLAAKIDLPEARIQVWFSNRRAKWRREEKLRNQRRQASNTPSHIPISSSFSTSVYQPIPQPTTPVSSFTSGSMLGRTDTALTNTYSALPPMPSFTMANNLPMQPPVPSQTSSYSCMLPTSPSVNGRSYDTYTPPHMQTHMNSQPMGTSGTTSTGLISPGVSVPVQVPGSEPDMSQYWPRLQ
Heat shock factor protein 1 (Homo sapiens), sequence (Q00613 whole entry, looked up): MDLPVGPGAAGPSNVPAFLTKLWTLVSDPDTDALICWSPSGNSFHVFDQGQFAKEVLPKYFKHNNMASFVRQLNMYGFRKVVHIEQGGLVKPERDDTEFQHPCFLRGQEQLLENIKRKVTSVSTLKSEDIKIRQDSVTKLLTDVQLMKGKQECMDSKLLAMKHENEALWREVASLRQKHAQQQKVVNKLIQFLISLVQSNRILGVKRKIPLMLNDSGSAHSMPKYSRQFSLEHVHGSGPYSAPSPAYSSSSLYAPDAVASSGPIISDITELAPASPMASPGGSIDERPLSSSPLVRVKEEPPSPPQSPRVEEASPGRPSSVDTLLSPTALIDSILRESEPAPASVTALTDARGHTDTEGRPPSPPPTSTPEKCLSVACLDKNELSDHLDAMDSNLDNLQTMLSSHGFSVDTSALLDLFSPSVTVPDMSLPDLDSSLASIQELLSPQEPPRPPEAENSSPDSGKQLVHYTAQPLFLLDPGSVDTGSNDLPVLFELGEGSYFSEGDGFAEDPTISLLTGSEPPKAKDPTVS
Hypoxia-inducible factor 1-alpha (Homo sapiens), sequence (Q16665 whole entry, looked up): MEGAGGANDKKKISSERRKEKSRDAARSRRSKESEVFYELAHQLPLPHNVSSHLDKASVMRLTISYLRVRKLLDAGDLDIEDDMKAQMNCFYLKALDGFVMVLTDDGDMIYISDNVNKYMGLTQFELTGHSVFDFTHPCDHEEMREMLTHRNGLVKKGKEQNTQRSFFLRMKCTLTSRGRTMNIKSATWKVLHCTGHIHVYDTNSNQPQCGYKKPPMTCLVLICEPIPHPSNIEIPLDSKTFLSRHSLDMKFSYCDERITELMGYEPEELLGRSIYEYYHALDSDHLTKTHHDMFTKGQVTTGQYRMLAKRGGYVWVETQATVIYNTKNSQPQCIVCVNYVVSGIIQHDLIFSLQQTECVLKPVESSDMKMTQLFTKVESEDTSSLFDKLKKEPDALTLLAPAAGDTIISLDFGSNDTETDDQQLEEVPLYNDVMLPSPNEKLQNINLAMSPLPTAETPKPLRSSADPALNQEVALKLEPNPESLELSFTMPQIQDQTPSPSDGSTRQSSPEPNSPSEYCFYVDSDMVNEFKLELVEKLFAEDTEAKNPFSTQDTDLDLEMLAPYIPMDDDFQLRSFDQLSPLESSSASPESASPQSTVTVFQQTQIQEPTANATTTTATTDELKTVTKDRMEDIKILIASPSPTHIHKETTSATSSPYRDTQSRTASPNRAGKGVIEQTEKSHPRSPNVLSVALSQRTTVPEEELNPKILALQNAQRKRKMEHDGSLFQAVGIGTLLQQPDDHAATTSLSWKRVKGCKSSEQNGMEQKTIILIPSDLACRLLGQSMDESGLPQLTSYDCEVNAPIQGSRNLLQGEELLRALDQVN
Hepatocyte nuclear factor 6 (Homo sapiens), sequence (Q9UBC0 whole entry, looked up): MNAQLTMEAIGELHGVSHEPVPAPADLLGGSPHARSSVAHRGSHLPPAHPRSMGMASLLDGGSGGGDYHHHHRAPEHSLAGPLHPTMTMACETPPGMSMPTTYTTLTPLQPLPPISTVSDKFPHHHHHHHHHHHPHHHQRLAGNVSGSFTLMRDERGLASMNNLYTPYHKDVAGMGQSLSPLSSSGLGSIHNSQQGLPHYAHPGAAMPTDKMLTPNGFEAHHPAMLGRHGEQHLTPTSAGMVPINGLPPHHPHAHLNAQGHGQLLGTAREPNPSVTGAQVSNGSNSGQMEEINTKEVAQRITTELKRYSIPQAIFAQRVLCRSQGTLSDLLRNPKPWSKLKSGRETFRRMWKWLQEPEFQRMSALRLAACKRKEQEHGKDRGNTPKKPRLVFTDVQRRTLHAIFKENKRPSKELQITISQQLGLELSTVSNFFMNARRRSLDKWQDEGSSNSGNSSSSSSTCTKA

CC(F)(F)CC(F)(F)F
inactive: all assays above

CCOC(=O)Cc1ccccc1
inactive: all assays above

OCCCCO
active: [7] 59 µM
inactive: all other assays above

NC(=O)c1ccc(N)nc1
not listed: [9]
inactive: all other assays above

Brc1ccc(Br)cc1
inactive: all assays above

CC(C)(C)c1ccccc1O
inactive: [3] | [5] | [8]
active: [1] 182 µM | [2] 147 µM | [4] 149 µM | [6] 165 µM | [7] 23.9 µM | [9] 160 µM | [10] 100 µM

CCCCN(CCCCO)N=O
active: [7] 35.3 µM
inactive: all other assays above

CC(=Cc1ccccc1)[N+](=O)[O-]
active: [3] 4.41 µM | [5] 13.7 µM | [6] 11.1 µM | [7] 4.02 µM
inactive: all other assays above

C=CC(=O)[O][Sn]([CH2]CCC)([CH2]CCC)[CH2]CCC
active: [2] 0.657 µM | [3] 0.645 µM | [4] 0.412 µM | [5] 0.321 µM | [6] 0.52 µM | [7] 0.744 µM | [8] 0.00687 µM | [10] 0.67 µM
inactive: [1] | [9]

Nc1ccc(Br)cc1
inactive: all assays above

CCCCCCCCCCCCBr
inactive: all assays above

CCCCS(=O)(=O)Cl
inactive: all assays above

O=S(=O)(Oc1ccc(Cl)cc1)c1ccc(Cl)cc1
active: [4] 53.3 µM | [5] 10.8 µM | [7] 5.87 µM
inactive: all other assays above

Cc1cc(Cl)ccc1OC(C)C(=O)O (centres undefined)
active: [8] 68.4 µM
inactive: all other assays above

C[CH2][Hg][S]c1ccccc1C(=O)O
active: [2] 4.19 µM | [4] 3.71 µM | [6] 4.42 µM | [7] 5.8 µM | [8] 0.814 µM | [9] 2.97 µM | [10] 2.56 µM
inactive: [1] | [3] | [5]

O=C(CCl)Nc1ccccc1
active: [1] 69.2 µM | [3] 49 µM | [4] 56.4 µM | [6] 72.6 µM | [7] 33.4 µM | [8] 3.66 µM | [10] 32.9 µM
inactive: [2] | [5] | [9]

ClCc1ccccc1CCl
active: [2] 23.1 µM | [3] 21.7 µM | [6] 25.7 µM | [7] 18.3 µM | [10] 22.6 µM
inactive: [1] | [4] | [5] | [8] | [9]

C[As+](C)(C)CC(=O)[O-]
inactive: all assays above

O=C1C=CC(=O)c2ccccc21
inactive: all assays above

CC(C)[N+](=O)[O-]
inactive: all assays above

CC(C)CC(C)(c1ccc(O)cc1)c1ccc(O)cc1
active: [3] 17 µM | [4] 16.6 µM | [6] 17.2 µM | [7] 2.92 µM | [8] 15.3 µM
inactive: [1] | [2] | [5] | [9] | [10]

CC[N+](CC)(CC)CC
inactive: all assays above
